Screening data (PubChem)
Sfp inh = inhibitors of Bacillus subtilis Sfp phosphopantetheinyl transferase. Biochemical Sfp PPTase activity, qHTS. Potency, µM, for the others: largest response in the series, negative = inhibition, hits mostly inhibitors. actives 3.5% (n = 310,000). AID 1490;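 note: the enzyme is Sfp with the accession as filed and its product quenches rhodamine fluorescence; 0% = enzyme reaction without inhibitor and -100% = no enzyme wells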
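With Hepes-Na pH 7.6 buffer containing 10 mM MgCl2, Sfp (15 nM) modified BHQ-2-YbbR (12.5 uM) using rhodamine-CoA (5 uM). Two reads 30 minutes apart at 525/598 nm yielded each well's rate.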
VDR inh = inhibitors of human vitamin D receptor | VDR-SRC2-3 peptide fluorescence polarization, 2 h | Potency, µM, without a hit: max response, negative = inhibition, most hits filed as inhibitors | actives 0.93% (n = 400,000) | AID 504847
Target sequence (P11473 whole entry, looked up): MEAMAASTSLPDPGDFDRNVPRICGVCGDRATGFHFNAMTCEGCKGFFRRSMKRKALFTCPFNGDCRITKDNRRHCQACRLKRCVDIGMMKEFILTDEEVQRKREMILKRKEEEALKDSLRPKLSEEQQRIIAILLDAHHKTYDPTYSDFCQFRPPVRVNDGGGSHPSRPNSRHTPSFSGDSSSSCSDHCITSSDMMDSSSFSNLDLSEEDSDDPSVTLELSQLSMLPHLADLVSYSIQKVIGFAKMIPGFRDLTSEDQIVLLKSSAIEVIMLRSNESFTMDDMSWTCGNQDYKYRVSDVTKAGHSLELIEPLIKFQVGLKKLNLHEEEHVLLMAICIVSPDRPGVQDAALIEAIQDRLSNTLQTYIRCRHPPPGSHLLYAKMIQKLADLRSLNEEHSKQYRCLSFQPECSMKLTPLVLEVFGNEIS
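Signal is fluorescence polarization, reporting how far test compounds block the interaction of VDR with the SRC2-3 coregulator peptide after a 2 h room-temperature incubation.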
PLK1 PBD inh = inhibitors of human PLK1 polo-box domain binding | Potency, µM, inactives show max response, negative = inhibition, actives largely listed as inhibitors | AID 720504 | P53350 | actives 2.8% (n = 360,000) | Plk1 PBD binding of FITC phosphopeptide, fluorescence polarization; note: series mostly up to about 57 µM; nearly all actives have a fitted effect of over 65% in size
Tau FP inhib = blocks human tau fibril formation measured by polarization; K18 P301L tau heparin fibrillization, Alexa594 FP, 6 h; Potency, µM (series often up to 57.7 µM), without a hit: top-dose activity, negative = inhibition, usual class: inhibitors; actives 0.39% (n = 280,000); AID 1468; note: nearly all actives have a fitted effect of over 55% in size
Target sequence (P10636 561-689 P618L limits assumed): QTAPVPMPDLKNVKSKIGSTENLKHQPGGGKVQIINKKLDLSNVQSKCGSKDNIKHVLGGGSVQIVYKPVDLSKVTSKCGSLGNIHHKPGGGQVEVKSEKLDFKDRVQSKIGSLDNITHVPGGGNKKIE
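Human tau K18 […] P301L fragment, 15 uM unlabeled plus 0.24 uM Alexa 594-labeled tau (final), with compound and 20 uM heparin in 100 mM sodium acetate pH 7; 6 hr at 37 C, then Alexa 594 FP read.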
Tau fluor counter = counter-screen for tau fibril formation inhibitors | tau K18 P301L Alexa594 fluorescence, heparin fibrillization | Potency, µM (doses to about 57.7 µM), inactives show at the highest dose activity change, negative = decrease | actives 0.93% (n = 280,000); note: nearly all actives have a fitted effect of over 55% in size
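Human K18 P301L tau (15 uM unlabeled plus 0.24 uM Alexa 594-labeled, final) in 100 mM sodium acetate pH 7 was mixed with compound and 20 uM heparin and incubated 6 hr at 37 C.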
Tau ThT inhib = tau fibrillization inhibition (ThT binding); P10636; recombinant tau K18 P301L, heparin-induced fibrillization, ThT fluorescence; Potency, µM (titrated, usually from 57.4 µM), for inactives: top-dose activity, negative = inhibition, usual class: inhibitors; actives 2.1% (n = 270,000); AID 1460; note: nearly all actives have a fitted effect of over 55% in size
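ThT emission at 510 nm, taken 1 hr after adding 30 uM dye, quantifies aggregates formed when 20 uM heparin acts on human tau K18 P301L for 6 hr at 37 C.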
Numbers without * were called inactive; [ ] = remark or other dose. Only some compounds are listed: those with a hit (about 6% of all), similar ones and a draw of the others. Calls come from the whole dose curve; as a rule, active = well fitted curve in the direction sought with a large enough effect; inconclusive = small, poorly fitted or top-dose-only effect, or another doubt; inactive = no such curve, though single readings can be large; an effect the other way counts as inactive or inconclusive. Unless noted, % is set by controls: 0 for no effect and ±100 for the full control effect; potency is the fitted concentration of half-maximal effect.

What do the screens show for `Cc1cc(N2CCCCC2)nc2ccc(NC(=O)c3ccc(F)cc3)cc12`?
VDR inh: -7%; Tau FP inhib: inconclusive; Tau fluor counter: 16µM*[quencher]; Tau ThT inhib: inconclusive

How did CC(=O)N/C(=C\c1ccccc1)C(=O)OCC(=O)Nc1ccc(C)c(S(=O)(=O)N(C)C)c1 do in these assays?
VDR inh: -11%; PLK1 PBD inh: -5%

What do the screens show for `C=CCOc1ccc(C=CC(=O)c2c(O)c(OC)c(OC)c(OC)c2OC)cc1`?
VDR inh: 45µM*; PLK1 PBD inh: -8%

Results for O=C1c2ccccc2C(=O)N1N(c1ccccc1)c1ccccc1 ?
VDR inh: -1%; PLK1 PBD inh: 2%

What do the screens show for `COc1ccc(CCNC(=O)CSCc2ccc([N+](=O)[O-])cc2)cc1OC`?
Sfp inh: 1%; VDR inh: inconclusive; PLK1 PBD inh: 9.5µM*; Tau FP inhib: -7%; Tau fluor counter: -1%; Tau ThT inhib: -8%

What do the screens show for `S=c1[nH]nc(COc2ccccc2)n1/N=C/c1ccccc1Br`?
Sfp inh: 2%; VDR inh: -19%; PLK1 PBD inh: inconclusive

What do the screens show for `CN(CCc1ccccn1)C(=O)CC1C(=O)NCCN1Cc1ccc(-c2ccccc2)cc1` (centres undefined)?
Sfp inh: 50µM*; VDR inh: 9%; PLK1 PBD inh: -8%; Tau FP inhib: -4%; Tau fluor counter: -11%; Tau ThT inhib: inconclusive

What do the screens show for `Cc1cc(NC(=O)COC(=O)[C@@H]2CCCN2C(=O)c2cccs2)no1`?
VDR inh: -13%; PLK1 PBD inh: 2%

Results for N=C1/C(=C\c2ccc(SCc3ccccc3)o2)C(=O)N=C2SC(CC(=O)N3CCOCC3)=NN12 ?
Sfp inh: -21%; VDR inh: -3%; PLK1 PBD inh: inconclusive; Tau FP inhib: 7%; Tau fluor counter: -11%; Tau ThT inhib: 14µM*

How did CC1(C)CC(=O)c2c(oc3cc4c(cc23)OCO4)C1 do in these assays?
Sfp inh: 17%; Tau FP inhib: -1%; Tau fluor counter: -15%; Tau ThT inhib: -7%

What do the screens show for `NNC(=O)CN1C(c2cccc(Cl)c2)=Nc2ccc(Br)cc2C1c1ccccc1` (centres undefined)?
Sfp inh: 14%; VDR inh: 10%; PLK1 PBD inh: -14%; Tau FP inhib: -5%; Tau fluor counter: -10%; Tau ThT inhib: -9%

Results for CC(CNCC1CCCO1)COc1ccccc1 (centres undefined) ?
Sfp inh: 6%; VDR inh: -2%; PLK1 PBD inh: 30µM*; Tau FP inhib: 3%; Tau fluor counter: 0%; Tau ThT inhib: -1%

What do the screens show for `Oc1ccc2ccccc2c1N=Nc1ccc(F)cc1`?
Sfp inh: 10%; VDR inh: 34%; PLK1 PBD inh: 13%; Tau FP inhib: -9%; Tau fluor counter: -16%; Tau ThT inhib: inconclusive

What do the screens show for `CC(=O)c1cc(NC(=O)c2ccc([N+](=O)[O-])cc2)c(=O)oc1C`?
Sfp inh: 16µM*; VDR inh: 0%; PLK1 PBD inh: -9%; Tau FP inhib: inconclusive; Tau fluor counter: -16%; Tau ThT inhib: inconclusive

Results for C/C(=N/Nc1nc(-c2ccc(Cl)cc2)cs1)c1cccs1 ?
Sfp inh: 40µM*; VDR inh: -4%; PLK1 PBD inh: -7%; Tau FP inhib: 3%; Tau fluor counter: inconclusive; Tau ThT inhib: inconclusive

How did CCc1cccc(C)c1NC(=O)CN1CCN(S(=O)(=O)c2ccc(C(C)(C)C)cc2)CC1 do in these assays?
VDR inh: 3%; PLK1 PBD inh: 6%

What do the screens show for `CCOC(=O)N/N=C1/C[C@@H](O)[C@@H](O)[C@@H]2[C@@H]3C(=O)N(Cc4ccccc4)C(=O)[C@H]3CC[C@H]12`?
Sfp inh: 16%; Tau FP inhib: inconclusive; Tau fluor counter: -17%[11.6 µM]; Tau ThT inhib: -10%[11.5 µM]

What do the screens show for `CC1(C(=O)NS(=O)(=O)c2cccc(F)c2)CCN1C(=O)c1cccc(F)c1` (centres undefined)?
PLK1 PBD inh: 5%

Results for O=C(CNC(=O)c1nc[nH]c1C(=O)N1CCc2ccccc2C1)OCc1ccccc1 ?
Sfp inh: 1%; VDR inh: 79µM*; PLK1 PBD inh: 19µM*

Results for CN(C)c1ccc(N=Nc2ccccc2C(=O)OCC(=O)NC2CCCC2)cc1 ?
Sfp inh: -15%; VDR inh: -7%; PLK1 PBD inh: 15%; Tau FP inhib: -3%; Tau fluor counter: inconclusive; Tau ThT inhib: 6.3µM*

What do the screens show for `COc1ccc(NS(=O)(=O)c2ccc(NC(=O)c3ccc(Br)cc3)cc2)nn1`?
Sfp inh: 14%; VDR inh: 6%; PLK1 PBD inh: -5%; Tau FP inhib: -9%; Tau fluor counter: -11%; Tau ThT inhib: -9%

Results for O=C(Nc1ccc(Cl)c(Cl)c1)Nc1nccs1 ?
Sfp inh: 56µM*; VDR inh: 3%; PLK1 PBD inh: -8%; Tau FP inhib: 14µM*; Tau fluor counter: inconclusive; Tau ThT inhib: inconclusive

How did CCCCC[C@H](O)C/C=C1/C(=O)C=C[C@@H]1C/C=C\CCCC(=O)O do in these assays?
Sfp inh: -12%; VDR inh: 50µM*; Tau FP inhib: -14%; Tau fluor counter: 3%; Tau ThT inhib: inconclusive

What do the screens show for `N#Cc1c(SCC(=O)Nc2cccc(C(F)(F)F)c2)sc2c(O)cc(=O)[nH]c12`?
Sfp inh: 40µM*; VDR inh: inconclusive; PLK1 PBD inh: 13µM*

What do the screens show for `COC(=O)CC(=O)CSc1nc2cc(C(=O)NCC(C)C)ccc2c(=O)n1CCc1ccccc1`?
VDR inh: 15%; Tau FP inhib: -5%; Tau fluor counter: -8%; Tau ThT inhib: 3%

What do the screens show for `O=c1[nH]c2cc3c(cc2cc1CN(Cc1ccc2c(c1)OCO2)Cc1nnnn1CC1CCCO1)OCO3` (centres undefined)?
Sfp inh: -2%; VDR inh: 13%; PLK1 PBD inh: -6%; Tau FP inhib: -3%; Tau fluor counter: -11%; Tau ThT inhib: -8%

Results for COCCNC(=O)C(C)OC(=O)C1=Cc2ccccc2OC1 (centres undefined) ?
Sfp inh: 12%; VDR inh: -22%; PLK1 PBD inh: -10%; Tau FP inhib: 2%; Tau fluor counter: -4%; Tau ThT inhib: -5%
